# Assay outcomes from PubChem.
# CRFBP-R2 block – CRF-BP/CRF-R2 complex antagonism; 350,000 compounds, 0.59% hits; HEK293 CRF-R2/CRF-BP, CRF-induced calcium fluorescence; AID 588475; inhibition, % at 11.8 µM;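 active means inhibition of the ligand-induced calcium signal above about 50% at the single tested concentration, limit read from the data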
# CRFR2-BP ag – CRF-BP/CRF-R2 complex agonism | HEK293 CRF-R2/CRF-BP, calcium dye fluorescence (FLIPR); percent of saturating CRF peptide response | activation, % at 13.2 µM | 350,000 compounds, 0.46% hits | AID 588473;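 active means activation of at least 50%, plus an integration ratio under a set limit after plate pattern correction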;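 further: plate controls were neutral control wells without compound for no effect and CRF at EC100 for full effect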
# V-ATPase pHluor – alters yeast V-ATPase proton transport; 350,000 compounds, 0.37% hits; response, % at 10 µM; S. cerevisiae, pHLuorin cytosolic pH fluorescence; in the data active means response mostly above about 7.3%, no sharp cut-off; inactive means mostly below about 5.4%; further: actives read high
# NTR1 agonist – agonists of human neurotensin receptor NTR1; activation, % at 20 µM; 330,000 compounds, 0.17% hits; P30989; NTR1-U2OS beta-arrestin-GFP spot imaging, agonist mode; AID 493036;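 active means activation at or above 40% of the spot to cytoplasm intensity ratio, with at least 20 cells analyzed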;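 further: 0% = DMSO without peptide and 100% = 100 nM NTR1 peptide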
# Target sequence (P30989 whole entry, looked up): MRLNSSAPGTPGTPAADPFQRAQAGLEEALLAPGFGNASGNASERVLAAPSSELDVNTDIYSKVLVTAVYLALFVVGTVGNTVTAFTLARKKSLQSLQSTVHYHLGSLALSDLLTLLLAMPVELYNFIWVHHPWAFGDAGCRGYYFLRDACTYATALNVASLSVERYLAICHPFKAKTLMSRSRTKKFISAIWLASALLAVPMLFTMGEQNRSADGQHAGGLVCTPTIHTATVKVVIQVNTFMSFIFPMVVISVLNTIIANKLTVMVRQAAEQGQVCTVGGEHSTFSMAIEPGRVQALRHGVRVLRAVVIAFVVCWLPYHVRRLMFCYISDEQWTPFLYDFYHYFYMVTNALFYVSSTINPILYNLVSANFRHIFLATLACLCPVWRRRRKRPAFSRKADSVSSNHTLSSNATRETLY
# Numbers without * were called inactive; / = no result shown; ! = not active in a repeat. Sampled rows, rich in hits. Any-hit rate of the full collection: about 1.5%.
SMILES,CRFBP-R2 block,CRFR2-BP ag,V-ATPase pHluor,NTR1 agonist
COc1cc(CNCc2ccccc2)cc(Cl)c1OC,-5.7,-1.4,-3.4,3.3
CC(=O)Nn1cc2c(c1-c1ccccc1)c(=O)n(C)c(=O)n2C,1.9,-0.3,1.6,2.1
O=C(CSc1nc(-c2ccco2)cc(C(F)(F)F)n1)NCCCN1CCOCC1,50.7*,-1.3,0.5,1.0
CC1=C(C#N)C(/C=N/OCc2ccc(F)cc2Cl)CC(=O)N1 (stereo unspecified),-5.6,2.0,-1.7,-0.2
CC(C)(C)c1nnc(NS(=O)(=O)c2cc(Cl)ccc2Cl)s1,24.2,-1.9,-0.1,0.0
Cc1ccc(CNC(=O)C2CCC(=O)N(Cc3ccccc3F)C2)s1 (stereo unspecified),-5.3,0.7,-2.1,1.3
CCOC(=O)c1ccc(N=c2sc(C(=O)OC)cc(=O)n2CCCN2CCOCC2)cc1,56.9*!,-1.8,-0.3,6.0
Cc1ccc([N+](=O)[O-])cc1N=Nc1c(-c2ccc([N+](=O)[O-])cc2)[nH]n(C(N)=S)c1=O,111.6*,51.4*,5.5,/
Cc1cccc(C(=O)NC(=S)NNC(=O)COc2c(C)cccc2C)c1,-90.3,166.5*,1.4,4.9
Cc1nn(CC(=O)Nc2ccc(N3CCOCC3)cc2)c(C)c1[N+](=O)[O-],-16.1,0.8,1.5,-0.4
Clc1ccc2c(c1)Nc1ccccc1CC2,8.1,8.9,-4.1,4.1
Nc1nc(-c2ccccn2)nc(N)c1Cc1ccc(Cl)cc1Cl,-31.1,1.1,10.9*,1.5
O=C(COC(=O)COc1cccc(C(F)(F)F)c1)NC(=O)NC1CCCCC1,16.1,-0.2,-4.8,1.7
CCOC(=O)CN1C(=O)S/C(=C/C=C/c2ccc(N(C)C)cc2)C1=O,-127.3,89.8*,-0.2,-2.3
CC1CC(C)(C)N(C(=O)CN2C(=O)c3ccccc3C2=O)c2ccccc21 (stereo unspecified),-131.6,113.8*,2.9,1.9
CCCCNC(=O)CCc1nc2cccnc2n1Cc1ccc(OC)cc1,69.0*,-2.3,-0.4,-0.5
Nc1nc(-c2ccccn2)nc(N)c1Cc1ccccc1F,22.9,-1.9,-0.6,2.0
C=CCSc1nnc(NC(=O)C23CC4CC(CC(NC(C)=O)(C4)C2)C3)s1,-0.6,-1.6,1.2,2.2
N#Cc1cn(Cc2ccco2)c(=O)[nH]c1=O,-11.7,-0.6,-4.5,/
C=C1C(O)[C@@H]2O[C@]3(CC[C@H](/C=C/C(C)[C@@H]4CC(C)=CC5(O[C@H](C[C@@](C)(O)CO)CCC5O)O4)O3)CC[C@H]2O[C@@H]1C(O)CC(C)[C@H]1OC2(CCCCO2)CCC1C (stereo partly specified),-3.6,1.8,/,-0.6
C/C(=N/NC(=O)c1ccncc1)c1cc2ccc(O)cc2oc1=O,-38.0,190.8*,-3.8,0.3
CN(C)c1ccc(/C=C/c2c([N+](=O)[O-])c(=O)n(C)c(=O)n2C)cc1,-2.0,-2.3,0.1,-0.9
Cc1cc(C)c(Nc2cc(S(=O)(=O)O)c(N)c3c2C(=O)c2ccccc2C3=O)c(C)c1,52.7*,13.4,-1.9,/
O=C(O)C1=C[C@@H](c2coc3ccccc3c2=O)C[C@@H](OCCCCO)O1,5.6,1.6,2.1,-1.2
Cc1ccc(S(=O)(=O)N2CCCC2)cc1C(=O)Nc1ccc(-n2cnnn2)cc1,-0.2,-0.8,-0.9,-1.6
SMILES,CRFBP-R2 block,CRFR2-BP ag,V-ATPase pHluor,NTR1 agonist
COc1ccccc1C/C(N)=N/OC(=O)COc1ccc(C)cc1C,54.0*,-2.3,1.1,3.8
CC(C)(C)[C@H]1COC(=O)[C@@H](Cc2ccc(F)cc2)CC/C=C/C[C@@H](CC(=O)N[C@H](CO)Cc2ccccc2)C(=O)N1,-23.0,18.1,1.2,6.8
COc1ccccc1/C=C/c1nc(S(=O)(=O)c2ccccc2)c(N(C)C)o1,71.9*,-0.7,2.8,0.0
O=C1c2cccc3c(N4CCCCC4)ccc(c23)C(=O)N1CCO,-153.9,118.2*,-2.8,-2.3
COc1ccc(NS(=O)(=O)c2cc(NC(=O)/C=C/c3ccccc3OC)ccc2N2CCCCC2)cc1,-13.8,2.8,-0.4,2.9
Cn1c(=O)c2[nH]c(-c3ccccc3Cl)c(O)c2n(C)c1=O,-14.5,54.5*,-1.4,0.0
COc1ccc(C(=O)NNC(=S)NC(=O)/C=C/c2cccs2)cc1,-4.4,-2.6,-2.2,-0.5
O=C1CC/C=C\C[C@@H](CC(=O)N(CCO)Cc2ccccc2)C(=O)N[C@H](Cc2c[nH]c3ccccc23)CO1,0.7,-1.1,-1.6,3.1
COc1cc2c3nnc(-c4ccc(F)cc4)c-3cn(Cc3ccc(F)cc3)c2cc1OC,-19.9,0.2,2.8,84.1*
O=C(c1ccccc1)c1ccc(O)cc1O,-43.8,60.7*,-0.3,-1.6
C/C(=N\NC(=O)c1ccncc1)c1cc2ccccc2oc1=O,-9.0,0.5,2.5,0.8
O=S(=O)(c1ccc(F)cc1)c1nc(-c2ccccc2)oc1N1CCOCC1,-1.3,-1.0,2.2,1.7
CC(C)Oc1ccc(/C=N/NC(=O)C(CSCc2ccccc2)NC(=O)c2ccc([N+](=O)[O-])cc2)cc1 (stereo unspecified),-46.3,104.1*,3.4,8.3
O=C1c2cccc3c(N4CCCCC4)ccc(c23)C(=O)N1c1cccc(O)c1,-131.8,161.4*,2.2,-0.9
N=C1/C(=C\c2coc3ccccc3c2=O)C(=O)N=C2SC(c3ccncc3)=NN12,-117.5,158.6*,-2.3,1.6
CCC(=O)NNC(=S)NC(=O)c1ccc(C)cc1,-29.2,4.4,1.4,-0.1
CN(C(=O)c1cc(-c2cccs2)nn1-c1ccccc1)C1CCS(=O)(=O)C1 (stereo unspecified),3.3,-0.2,1.4,/
O=C(Nc1ccc(Cl)cn1)c1cccc(S(=O)(=O)N2CCCC2)c1,58.3*,0.1,-4.0,-0.9
O=S(=O)(/N=C(\c1ccc(F)cc1)N1CCOCC1)c1ccccc1,-21.3,50.0*,4.4,/
COc1ccc(S(=O)(=O)N2CCOCC2)cc1NC(=O)CN1CCN(C)CC1,1.2,-0.1,-3.3,0.2
COc1ccccc1/C=C/C=N/n1c(-c2ccc(F)cc2)n[nH]c1=S,7.8,-1.2,-4.1,8.4
COc1ccc(C)cc1NC(=O)N1CCCc2ccccc21,52.6*,1.8,2.5,-0.5
O=C(NNC(=O)c1cccc(S(=O)(=O)N2CCCCC2)c1)c1ccccc1,103.3*,-0.2,0.8,-0.7
COc1ccccc1-n1c(SCC(N)=O)nnc1-c1ccc(S(=O)(=O)N2CCCCC2)cc1,-88.5,62.3*,1.3,-0.4
COC1=C/C(=C/c2c(N)n3nc(CC(=O)N4CCCC4)sc3nc2=O)C=CC1=O,-33.8,17.9,1.7,-0.2
SMILES,CRFBP-R2 block,CRFR2-BP ag,V-ATPase pHluor,NTR1 agonist
O=C(CCCc1ccccc1)Nc1nncs1,63.5*,-1.2,-2.7,0.0
CCCCSCCCNC(=O)CCCN1C(=O)c2ccccc2Sc2ncccc21,-10.2,-2.1,-2.7,-0.2
NC(=O)CSc1nnc(CSc2ncccn2)n1-c1ccccc1,26.9,-1.0,0.1,-2.0
CC(=O)c1ccc2c3c(cccc13)C(=O)N(c1c(C)nn(C)c1C)C2=O,-1.9,1.5,3.5,0.1
Cc1cc(C(=O)CCC(=O)N(C)CC2COc3ccccc3O2)c(C)s1 (stereo unspecified),-7.5,0.9,2.5,/
O=C(O)c1ccc(COc2ccccc2C=C2C(=O)c3ccccc3C2=O)cc1,81.0*,-0.9,-0.1,0.7
CN(C)CCCNC(=O)c1ccccc1Oc1ccccc1,58.9*,1.9,5.6,-0.6
O=C(c1ccco1)N(Cc1cccc([N+](=O)[O-])c1)c1ccc(Br)cc1,81.5*,-1.2,-7.1,1.5
